Bioassay records deposited in PubChem BioAssay by National Center for Advancing Translational Sciences (NCATS).
Only a selection was taken, and hits are over-represented in it overall.
ERK EGF block: EGF-driven ERK pathway inhibition; HEK293-V1b, EGF-stimulated phospho-ERK AlphaScreen; Potency, µM (doses to about 11.5 µM), without a hit: at the highest dose activity change, negative = inhibition, usual class: inhibitors; 130,000 compounds, 0.41% hits; active = well fitted inhibition curve with a large enough effect;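 also: plate controls were stimulated vehicle wells for no effect and unstimulated vehicle basal for full effect; nearly all actives have a fitted effect of over 55% in size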
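In this qHTS, HEK293 cells with stable type-1 vasopressin (V1b) receptor were exposed to compound at 37C for 30 min, stimulated 5 min with EGF at 25 nM, lysed, and probed for phospho-ERK by AlphaScreen.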
Numbers without * were called inactive; [ ] = dose if it differs, or a comment. Potency is read from the fitted curve at half-maximal effect.

SMILES	ERK EGF block
COc1ccccc1N1CCN(C(=O)/C=C/c2cccc([N+](=O)[O-])c2)CC1	-9%[57.5 µM]
C[C@@H](O)CCC[C@H](O)/C=C/[C@H]1[C@H](O)CC(=O)[C@@H]1C/C=C\CCCC(=O)O	-10%
CCOC(=O)c1cc2c(nc1N)CCCC2	-5%[57.5 µM]
Cc1sc2ncnc(N/N=C/c3ccccc3O)c2c1C	4%
COc1cc(O)c(C(CCN2CCN(c3ccccc3)CC2)c2ccc(N(C)C)cc2)c(OC)c1 (stereo not drawn)	18µM*
NCCC[C@@H](CC(=O)N[C@@H]1CCNC[C@H]1C(=O)N[C@H](CC(=O)N[C@@H](CCC(=O)O)CC(=O)O)Cc1ccccc1)NC(=O)C[C@H](Cc1c[nH]c2ccccc12)NC(=O)[C@@H]1CCCC[C@H]1N	-3%
CCN(CC)c1ccc(/C=N/N2CCN(Cc3ccc(Cl)cc3)CC2)c(O)c1	14µM*
COc1ccc2cnoc(=O)c2c1OC	-10%
CN(Cc1ccco1)c1ncnc2ccc(-c3cccc(C#N)c3)cc12	14%
COc1ccccc1NS(=O)(=O)c1cccc(NC(=O)Cc2cccs2)c1	1%
COc1cc(O)ccc1C(C)=O	24%
O=C(NC(=S)NCCO)c1sc2ccccc2c1Cl	7%
CCC(C)CCCCC(=O)NC(CCN)C(=O)NC(C(=O)NC(CCN)C(=O)NC1CCNC(=O)C(C(C)O)NC(=O)C(CCN)NC(=O)C(CCN)NC(=O)C(CC(C)C)NC(=O)C(Cc2ccccc2)NC(=O)C(CCN)NC1=O)C(C)O (stereo not drawn)	14%
CC1(C)CC[C@]2(C(=O)O)CC[C@]3(C)C(=CCC4[C@@]5(C)CC[C@H](O)C(C)(C)[C@@H]5CC[C@]43C)C2C1 (stereo partly drawn)	-7%
N#Cc1ccc(CN2CCCC3(CCN(C(=O)c4cccc(F)c4)CC3)C2)cc1	11%
CC(O)[C@@H](O)[C@H]1CNc2nc(N)[nH]c(=O)c2N1 (stereo partly drawn)	7%
O=C(O)Cc1cc2ccccc2nc1C(=O)O	-8%
O=C1Nc2ccc(Br)cc2/C1=C/C1CC=CCC1 (stereo not drawn)	-3%
CNc1ncnc2c1ncn2[C@@H]1O[C@H](CO)[C@H](O)[C@H]1O	12%
Cc1ccc(Nc2c(-c3ccccc3O)nc3cnccn23)cc1	25µM*
NCCCCCCNS(=O)(=O)c1ccc2c(Cl)cccc2c1	-21%
Cn1cccc1C(=O)N1CCC2(CCCN(c3ccncc3)C2)CC1	5%
COc1ccc(-c2nn(-c3ccccc3)cc2/C=N/NC(=S)NC(C)C)cc1OC	-7%
CN(C)S(=O)(=O)c1ccc(-c2csc(N/N=C/c3ccc(O)cc3)n2)cc1	11µM*
[N-]=[N+]=Nc1nc2c(N)ncnc2n1C1OC(CO)C(O)C1O (stereo not drawn)	24%
SMILES	ERK EGF block
O=C(Nc1ccccc1Cl)Nc1ccccc1Cl	-10%[57.5 µM]
Nc1nc(Nc2ccccc2)nc2c1ncn2[C@@H]1O[C@H](CO)[C@H](O)[C@H]1O	2%
COC(=O)[C@H]1CC2(CC=C(C)C)C(=O)[C@@](CC=C(C)C)(C(=O)C(C(=O)c3ccccc3)=C2OC)C1(C)C (tested in a mixture with another compound)	-9%
CC(C)(C)[Si](C)(C)c1c2c(nc3ccc(OCc4ccccc4)cc13)-c1cccc(=O)n1C2	8%
O=[N+]([O-])c1cc(/C=N/N2CCN(c3ccccc3)CC2)ccc1Cl	6%
Cc1cccc(-c2cc3nc(C)c(C)c(NCCCn4ccnc4)n3n2)c1	32µM*
CCCCCCCCCCCCCCCC(=O)NCCCC(=O)O	-5%
Cc1ccc(CN=c2c([N+](=O)[O-])nn(-c3ccc4c(c3)OCCO4)n2O)cc1	9%
Nc1nc2c(ncn2C2OC(CO)CC2O)c(=O)[nH]1 (stereo not drawn)	28%
COc1ccc(S(=O)(=O)N2CCCC2)c(Cl)c1Cl	2%
O=C(O)c1ccccc1C(=O)c1ccc(N2CCCC2)c([N+](=O)[O-])c1	-1%
CC1=NN(c2ccccc2)C(=O)/C1=C/c1c(O)n(-c2ccc(F)cc2)[nH]c1=O	0%
Cc1ccc(-c2csc(NC(=O)c3cc([N+](=O)[O-])ccc3N3CCOCC3)n2)cc1	-5%
Cc1cc(NS(=O)(=O)c2ccc(Nc3nc(-c4ccc(O)cc4)cs3)cc2)no1	1%
Cc1ccccc1Nc1nc(NCc2ccco2)c2ccccc2n1	-2%
CC(=O)N1CCC2(CCCN(c3ccc(-c4ccccc4)cc3)C2)CC1	-11%
Nc1c2ccccc2nc2ccccc12	10%
Cc1cccc(Nc2nc(NCc3ccco3)c3ccccc3n2)c1	28µM*
COCOc1c2c(c(OCOC)c3c(OCOC)cccc13)/C(=N/N[S+](=O)([O-])c1ccc(C)cc1)C1=C2CCCC1	1%
CCC(=O)OCC(=O)C1(OC(=O)CC)C(C)CC2C3C(Cl)CC4=CC(=O)C=C[C@@]4(C)C3C(O)C[C@@]21C (stereo partly drawn)	-3%
COc1cccc(-c2ccc3ncnc(NC4CCNCC4)c3c2)c1	34%
O=[N+]([O-])c1ccc(Sc2cccc[n+]2[O-])c2nonc12	25µM*
COc1ccc(-n2c(=O)c(C)nc3cnc(N4CCNCC4)nc32)cc1	-3%
Nc1ccccc1SCc1ccccc1	7%
O=C(c1ccc(-c2cccc(Cl)c2)o1)N1CCN(c2ccc([N+](=O)[O-])cc2)CC1	-2%
SMILES	ERK EGF block
COc1ccc(-c2nc3cnc(N4CCNCC4)nc3n(-c3ccccc3)c2=O)cc1	0%
Cc1cccc(CNc2ccnc(-c3ccc(N(C)C)cc3)n2)c1	21%
CCCCc1c2ccccc2nc2[nH]c3ccccc3c12	1%
CN1\C(=C/C=C/C=C/C=[N+](C)C)C(C)(C)c2ccccc21	16µM*
COc1c(-c2coc3cc4c(cc3c2=O)CC(O)C(C)(C)O4)ccc2c1C=CC(C)(C)O2 (stereo not drawn)	13µM*
CC(=O)OC[C@@]1(O)C[C@@]23CC[C@@H]4c5ccoc5CC[C@@]4(C)[C@@H]2CCC1C3	1%
CN(C)c1ccc(C(=O)NNC(=O)c2ccc(Cl)cc2)cc1	-1%[57.5 µM]
CC1CCC2=C1C[C@H](C(C)(C)O)CC[C@@H]2C (stereo partly drawn)	-13%
